Measured values published in PubChem BioAssay (NCI).
About 83,000 compounds went through this panel and 20% of them were active in at least one assay; those are over-represented in the sample as a whole.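 96-well plates, one dose, 48 hours. Percent growth reported; active if below 10.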 Values without a mark were called inactive. Active and inactive are the calls of the source.

Key:
Experiment in all cases: NCI-60 one-dose screen, 48 h (100 = growth as untreated, 0 = no growth, -100 = all killed)
Conditions in all cases: 10 µM unless noted
T-47D breast = test system: T-47D breast
BT-549 breast = test system: BT-549 breast
MDA-MB-435 melanoma = test system: MDA-MB-435 melanoma
SW-620 colon = test system: SW-620 colon
MCF7 breast = test system: MCF7 breast
HCT-116 colon = test system: HCT-116 colon
HCC-2998 colon = test system: HCC-2998 colon
KM12 colon = test system: KM12 colon

C=C1C(=O)O[C@H]2[C@H]1CC/C(COC(=O)NCc1ccc(Cn3c(=O)sn(CCCCC)c3=O)cc1)=C\CC[C@@]1(C)O[C@@H]21
growth (T-47D breast): 0.543% (active) | growth (BT-549 breast): 42.5% | growth (MDA-MB-435 melanoma): 25.7% | growth (SW-620 colon): -61.1% (active) | growth (MCF7 breast): 6.29% (active) | growth (HCT-116 colon): -12.3% (active) | growth (HCC-2998 colon): 94.6% | growth (KM12 colon): 95.9%

COC(=O)C1Cc2ccccc2CN1C(=O)c1ccc2c(c1)Cc1ccccc1-2 (stereo not given)
growth (T-47D breast): 15.8% [50 µM] | growth (BT-549 breast): 28.3% [50 µM] | growth (MDA-MB-435 melanoma): 24.9% [50 µM] | growth (SW-620 colon): 51.2% [50 µM] | growth (MCF7 breast): 16.7% [50 µM] | growth (HCT-116 colon): 30.2% [50 µM] | growth (HCC-2998 colon): 67.7% [50 µM] | growth (KM12 colon): 34.2% [50 µM]

Cn1c(=O)cc2c3c(c(NCCCO)ccc31)C(=O)c1ccccc1-2
growth (T-47D breast): 51.8% | growth (BT-549 breast): 73.6% | growth (MDA-MB-435 melanoma): 44% | growth (SW-620 colon): 32.6% | growth (MCF7 breast): 27.6% | growth (HCT-116 colon): 16.5% | growth (HCC-2998 colon): 49.1% | growth (KM12 colon): 42.7%

O=C(Nc1ccc(OS(=O)(=O)c2ccc(F)cc2)cc1)C1CCCCCC1
growth (T-47D breast): 81.4% | growth (BT-549 breast): 80.5% | growth (MDA-MB-435 melanoma): 97.3% | growth (SW-620 colon): 88.9% | growth (MCF7 breast): 92.1% | growth (HCT-116 colon): 84.5% | growth (HCC-2998 colon): 78.9% | growth (KM12 colon): 70.3%

NC(=O)CSc1oc(-c2ccccc2)nc1S(=O)(=O)c1ccc(Br)cc1
growth (T-47D breast): 57.8% | growth (BT-549 breast): 62.1% | growth (MDA-MB-435 melanoma): 81% | growth (SW-620 colon): 94.4% | growth (MCF7 breast): 75% | growth (HCT-116 colon): 50.6% | growth (HCC-2998 colon): 93.3% | growth (KM12 colon): 89%

COC12C=C/C(=C(/C(=O)OCc3ccncn3)C(=O)CCCCCCCCC3(OC)C=C/C(=C(/C(=O)OCc4ccncn4)C(=O)CCCCCCCC1)O3)O2
growth (T-47D breast): 25.3% | growth (BT-549 breast): -27.1% (active) | growth (MDA-MB-435 melanoma): -34.4% (active) | growth (SW-620 colon): 12.9% | growth (MCF7 breast): 5.92% (active) | growth (HCT-116 colon): -50.9% (active) | growth (HCC-2998 colon): -85.1% (active) | growth (KM12 colon): -75.9% (active)

CCN(CC)CCCCCNc1cc(OC(=O)c2ccc(Cl)cc2)cc2cccnc12
growth (T-47D breast): 56% | growth (BT-549 breast): 98% | growth (MDA-MB-435 melanoma): 120% | growth (SW-620 colon): 105% | growth (MCF7 breast): 86.5% | growth (HCT-116 colon): 83.6% | growth (HCC-2998 colon): 84.9% | growth (KM12 colon): 111%

O=C1NC(=C(Cl)Cl)/C(=N\S(=O)(=O)NCc2ccccc2)N1
growth (T-47D breast): 52% | growth (BT-549 breast): 97.8% | growth (MDA-MB-435 melanoma): 95.8% | growth (SW-620 colon): 111% | growth (MCF7 breast): 74.4% | growth (HCT-116 colon): 94.2% | growth (HCC-2998 colon): 127% | growth (KM12 colon): 62.9%

C=C1C(=O)O[C@H]2[C@H]1CC/C(COC(=O)C(=O)c1cn(C)c3ccc(Cl)cc13)=C\CC[C@@]1(C)O[C@@H]21
growth (T-47D breast): -55.6% (active) | growth (BT-549 breast): -74.5% (active) | growth (MDA-MB-435 melanoma): -81.3% (active) | growth (SW-620 colon): -69.1% (active) | growth (MCF7 breast): -54.3% (active) | growth (HCT-116 colon): -96.4% (active) | growth (HCC-2998 colon): -80.3% (active) | growth (KM12 colon): -49.7% (active)

CCN(CC)S(=O)(=O)c1ccc(S(=O)(=O)N2CCC[C@@H](C(=O)N3CCN(c4nc(C(C)C)no4)CC3)C2)cc1
growth (T-47D breast): 43.1% | growth (BT-549 breast): 62.9% | growth (MDA-MB-435 melanoma): 55.7% | growth (SW-620 colon): 79.5% | growth (MCF7 breast): 50.7% | growth (HCT-116 colon): 51.8% | growth (HCC-2998 colon): 78.7% | growth (KM12 colon): 77.4%

CCN1C(=S)N(c2ccccc2)C2NC(=S)N(/N=C/C=C/c3ccccc3OC)C21 (stereo not given)
growth (T-47D breast): 66.7% | growth (BT-549 breast): 9.74% (active) | growth (MDA-MB-435 melanoma): -31% (active) | growth (SW-620 colon): 18.3% | growth (MCF7 breast): 16.7% | growth (HCT-116 colon): 10.5% | growth (HCC-2998 colon): 17.2% | growth (KM12 colon): 7.72% (active)

COc1ccccc1CNc1c2ccccc2nc2ccccc12
growth (T-47D breast): 46.2% | growth (BT-549 breast): 77% | growth (MDA-MB-435 melanoma): 42.6% | growth (SW-620 colon): 22.1% | growth (MCF7 breast): 16.8% | growth (HCT-116 colon): 12.7% | growth (HCC-2998 colon): 38.8% | growth (KM12 colon): 32.9%

N#Cc1nc(-c2ccc(Cl)cc2)oc1S(=O)(=O)N1CCN(c2ccc(F)cc2)CC1
growth (T-47D breast): 89.3% | growth (BT-549 breast): 100% | growth (MDA-MB-435 melanoma): 100% | growth (SW-620 colon): 72.8% | growth (MCF7 breast): 83.5% | growth (HCT-116 colon): 78.7% | growth (HCC-2998 colon): 99.4% | growth (KM12 colon): 102%

CCCCNC(=O)Oc1ccc(/C(=C(/C)Cc2ccc(OC)cc2)c2ccc(OCCN3CCCC3)cc2)cc1
growth (T-47D breast): 32.4% | growth (BT-549 breast): 73.8% | growth (MDA-MB-435 melanoma): 55.8% | growth (SW-620 colon): 72.7% | growth (MCF7 breast): 17.7% | growth (HCT-116 colon): 39.3% | growth (HCC-2998 colon): 64.7% | growth (KM12 colon): 55.3%

COc1ccc(C(=O)C/C(=C\c2ccc(Cl)cc2)C(=O)NCc2ccccc2)cc1
growth (T-47D breast): 65.3% | growth (BT-549 breast): 110% | growth (MDA-MB-435 melanoma): 68.8% | growth (SW-620 colon): 98.2% | growth (MCF7 breast): 86.1% | growth (HCT-116 colon): 82.5% | growth (HCC-2998 colon): 93.1% | growth (KM12 colon): 99.7%
